RORg inh: ROR gamma (mouse) transcription inhibition | P51450 | Drosophila S2 Gal4-RORgamma UAS-luciferase reporter, 20 h | Potency, µM (doses to about 53.6 µM), usual class: inhibitors | actives 5.4% (n = 310,000) | AID 2551; further: nearly all actives have a fitted effect of over 60% in size
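Drosophila Schneider cells stably carrying a metallothionein-driven Gal4 DBD–ROR gamma fusion and a UAS-Photinus luciferase reporter were exposed to compound for 1 hr, then induced with copper sulfate (700 uM final) for 20 hr at ambient temperature before luminescence reading.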
PLK1 PBD block: PLK1 (human) polo-box domain binding inhibition; actives 2.8% (n = 360,000); Plk1 PBD binding of FITC phosphopeptide, fluorescence polarization; Potency, µM, usual class: inhibitors; AID 720504; further: series mostly up to about 57 µM; nearly all actives have a fitted effect of over 65% in size
Target sequence (P53350 whole entry, looked up, the tested form may be a part): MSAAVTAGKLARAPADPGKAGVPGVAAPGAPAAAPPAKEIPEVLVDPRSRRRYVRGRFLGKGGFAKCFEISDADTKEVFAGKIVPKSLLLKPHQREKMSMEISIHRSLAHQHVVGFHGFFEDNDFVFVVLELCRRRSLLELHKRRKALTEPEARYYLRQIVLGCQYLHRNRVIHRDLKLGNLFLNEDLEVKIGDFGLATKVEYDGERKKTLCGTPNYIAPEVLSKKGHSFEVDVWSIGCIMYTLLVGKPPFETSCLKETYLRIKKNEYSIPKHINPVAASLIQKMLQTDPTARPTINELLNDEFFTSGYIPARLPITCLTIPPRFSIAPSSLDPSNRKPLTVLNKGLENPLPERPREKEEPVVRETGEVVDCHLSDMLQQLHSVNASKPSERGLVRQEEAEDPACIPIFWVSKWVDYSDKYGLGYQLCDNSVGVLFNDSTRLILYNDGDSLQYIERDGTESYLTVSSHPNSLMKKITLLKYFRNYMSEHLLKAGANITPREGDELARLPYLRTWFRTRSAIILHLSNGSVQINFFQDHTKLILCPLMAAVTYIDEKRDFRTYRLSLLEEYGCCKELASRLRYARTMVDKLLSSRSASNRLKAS
Sfp PPTase inh: Sfp phosphopantetheinyl transferase inhibition. Biochemical Sfp PPTase activity, qHTS. Potency, µM, actives largely listed as inhibitors. actives 3.5% (n = 310,000). AID 1490;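 further: the enzyme is Sfp with the accession as filed and its product quenches rhodamine fluorescence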
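Reaction rates are the 30-min fluorescence difference (ex 525, em 598 nm) in wells containing 15 nM Sfp, 5 uM rhodamine-CoA and 12.5 uM BHQ-2-YbbR at pH 7.6 with 10 mM MgCl2.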
ALDH1A1 block: inhibitors of human aldehyde dehydrogenase 1A1. actives 7.3% (n = 220,000). Potency, µM (top dose mostly 75.3 µM), hits mostly inhibitors. P00352. Purified ALDH1A1, NADH fluorescence, propionaldehyde substrate; active means well fitted inhibition curve with a large enough effect, not every such curve was filed as active; inconclusive means small, poorly fitted or top-dose-only effect, or another doubt; inactive means no such curve, though single readings can be large or run the other way
VP16 counter: inhibits Gal4-VP16 luciferase reporter, ROR gamma counter-screen | Drosophila S2 Gal4-VP16 UAS-luciferase, luminescence, 20 h | actives 3.5% (n = 310,000) | AID 2546 | Potency, µM (top dose mostly 53.6 µM), actives largely listed as inhibitors;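 further: Gal4-VP16 expression switched on by copper sulfate through the metallothionein promoter; nearly all actives have a fitted effect of over 50% in size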
TbPYK inh: confirmation of Trypanosoma brucei pyruvate kinase inhibitors. shares compounds with PLK1 PBD block. recombinant TbPYK, Kinase-Glo ATP luminescence. Potency, µM (top dose mostly 76.9 µM), usual class: inhibitors. actives 67% (n = 890); further: nearly all actives have a fitted effect of over 70% in size
TbPYK ADP-Glo: inhibits T. brucei pyruvate kinase in orthogonal ADP-Glo assay | actives 62% (n = 890) | shares compounds with PLK1 PBD block | Potency, µM (highest dose often 76.9 µM), hits mostly inhibitors | AID 720584 | recombinant TbPYK, ADP-Glo luminescence, 60 min; further: nearly all actives have a fitted effect of over 75% in size
A number is an active result; i = inactive; ? = inconclusive; nt = no result given; [ ] = another dose, or the depositor's remark. The list is not random: actives were taken first. Their share in the collection is about 12%. Unless noted, the call rests on the fitted dose curve; in most records, active means well fitted curve in the direction sought with a large enough effect; inconclusive means small, poorly fitted or top-dose-only effect, or another doubt; inactive means no such curve, though single readings can be large; an effect the other way counts as inactive or inconclusive.

SMILES	RORg inh	PLK1 PBD block	Sfp PPTase inh	ALDH1A1 block	VP16 counter	TbPYK inh	TbPYK ADP-Glo
O=C(Nc1ccccc1)c1nnsc1S(=O)c1ccc(Cl)cc1 (stereo not given)	15.8µM	0.474µM	7.94µM	1.78µM	4.47µM	15.8µM	14.1µM
COc1ccc(OC)c(S(=O)(=O)Nc2cc3c(cc2N2CCCC2)n(C)c(=O)c(=O)n3C)c1	i	21µM	i	nt	i	i	?
COC(=O)c1ccc(C2Nc3ccc(/C(C)=N/NC(=O)C(OC)c4ccccc4)cc3C3C=CCC32)cc1 (stereo not given)	i	i	?	?	i	?	?
CC(=O)C1=C(C)NC(SCC(=O)c2ccccc2)=C(C#N)C1CC(C)C (stereo not given)	11µM	i	20µM	7.1µM	?	?	40µM
Cc1ccc(-n2c(SCC(=O)Nc3ccc4c(c3)OCO4)nnc2-c2cccs2)cc1	?	i	i	i	i	1.78µM	4.47µM
CCc1nc2ccc(C(=O)Nc3cc(-c4ccccc4)ccc3OC)cn2c1N(C)C(=O)c1cccc(OC)c1	nt	i	nt	nt	nt	nt	nt
CCOC(=O)c1ccc(N=c2ssnc2Cl)cc1	i	2.12µM	i	2µM	?	15.8µM	15.8µM
O=C(CCSCCC(=O)NCc1ccco1)NCc1ccco1	i	21.2µM	15.8µM	17.8µM	i	?	?
N=C(N)S[C@H]1c2ccccc2-c2cc([N+](=O)[O-])ccc21	nt	nt	nt	i[13.5 µM]	nt	nt	nt
Cn1ncc(Br)c1C(=O)NC(=S)N1CCN(c2ccccn2)CC1	6.3µM	i	i	i	11µM	28µM	32µM
CC[n+]1ccc2cc(OC)c(OC)cc2c1Cc1ccc(OC)c(OC)c1	i	?	?	i	i	nt	nt
O=C1C=CC(=O)C(C2=C3C(=O)N(CCc4ccccc4)CC(=O)N3CCC2)=C1	?	?	1µM	2.2µM	7.9µM	0.56µM	0.89µM
CCc1nc2ccc(C(=O)N(C)CCN(C)C)cn2c1N(C)CCC(C)C	nt	i	nt	nt	nt	nt	nt
CCCn1c(SCC(=O)Nc2nc(-c3ccc(OC)cc3)cs2)nc2c1c(=O)n(C)c(=O)n2C	i	i	i	i	i	i	i
CC1=NN(c2ccccc2)C(=O)C1N=Nc1ccccc1 (stereo not given)	?	i	i	i	i	nt	nt
CC(C)C[C@H](NC(=O)[C@@H](Cc1c[nH]c2ccccc12)NC(=O)[C@H](Cc1ccc(O)cc1)NC(=O)[C@H](CO)NC(=O)[C@H](Cc1c[nH]c2ccccc12)NC(=O)[C@H](Cc1cnc[nH]1)NC(=O)[C@@H]1CCC(=O)N1)C(=O)N[C@@H](CCCN=C(N)N)C(=O)N1CCC[C@H]1C(=O)NCC(N)=O	i	nt	i	nt	i	nt	nt
Cc1ccc(O)c(N=Nc2ccccc2)n1	1µM	i	?	?	2.8µM	10µM	i
CCOC(=O)C1=C(C)N=c2s/c(=C/c3cccc([N+](=O)[O-])c3O)c(=O)n2C1c1ccc(OC)cc1OC (stereo not given)	i[1.91 µM]	29.9µM	50.1µM	nt	i	?	i
N#Cc1c(NC(=O)CCC(=O)O)sc2c1CCCCC2	i	27µM	20µM	14µM	i	?	?
COc1cc(N=c2ssnc2Cl)cc(OC)c1OC	?	0.947µM	14.1µM	2.82µM	15.8µM	3.55µM	6.31µM
CCn1c(=O)c(C(=O)NCCc2ccc(OC)c(OC)c2)c(O)c2ccccc21	i	i	?	nt	i	nt	nt
CC1(C)CC(=O)C(C(C2=C(O)CC(C)(C)CC2=O)c2ccc(Br)s2)C(=O)C1 (stereo not given)	?	1.89µM	20µM	3.55µM	10µM	14.1µM	28.2µM
O=C1CSC(c2ccccc2[N+](=O)[O-])N1c1ccccc1 (stereo not given)	i	i	i	i	i	nt	nt
CCCS(=O)(=O)c1cscc1NC(=O)c1c(-c2c(F)cccc2Cl)noc1C	i	i	i	nt	i	13µM	14µM
COc1ccc(NC(=O)C2(C)CCCN(C(C)C)C2)cc1F (stereo not given)	nt	i	nt	nt	nt	nt	nt
SMILES	RORg inh	PLK1 PBD block	Sfp PPTase inh	ALDH1A1 block	VP16 counter	TbPYK inh	TbPYK ADP-Glo
CC[C@@H](c1ccccc1)n1c(=O)n2n(c1=O)[C@H]1[C@H](O)[C@H]3O[C@H]3C(=O)[C@H]1CC2	i[10 µM]	nt	i	i[13.5 µM]	i[10 µM]	nt	nt
COc1ccc(-c2nnc(SCC(=O)N3CCCC3=O)n2N)cc1OC	nt	i	nt	nt	nt	nt	nt
CSC1=NS(=O)(=O)c2c(C)nn(C)c2S1	?	21.2µM	6.31µM	nt	?	3.98µM	3.55µM
COc1ccc(CC(C)CC(=O)NCCc2ccc(OC)c(OC)c2)cc1 (stereo not given)	i	i	i	nt	i	nt	nt
C/C(CC(=O)Nc1cccc(Cl)c1Cl)=N\NC(=O)c1ccccc1Br	?	i	i	i	?	nt	nt
N#CC1=C2SCN(Cc3ccccc3)CN2C(=O)CC1c1ccc2c(c1)OCO2 (stereo not given)	i	19µM	1.8µM	7.9µM	i	?	?
COc1ccc(COC(=O)N/N=C2/C[C@@H](O)[C@@H](O)[C@@H]3[C@@H]4C(=O)N(C(C)(C)C)C(=O)[C@H]4CC[C@@H]23)cc1	i[10 µM]	nt	i	i[13.5 µM]	i[10 µM]	nt	nt

Assay outcomes (PubChem)
